Laboratory results as given in the supplement of paper PMC10849652.
The full data set covers some 8,800 targets. This sample favours those with a hit. About 0.5% of all pairs of compound and target were hits.

Assays:
Assay in all cases: log2 fold change, soluble protein after heating vs DMSO (PISA); higher = thermal stabilisation; K562 lysate, 10 uM; active = over 0.2 and 3.5 SD of the protein, either way, in both replicates (recomputed)
lapatinib = compound: CS(=O)(=O)CCNCc1ccc(-c2ccc3ncnc(Nc4ccc(OCc5cccc(F)c5)c(Cl)c4)c3c2)o1 [lapatinib]
Outline: (§1)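 A 30 min treatment with 10 μM compound was applied to crude K562 extract at 1 mg/mL protein in PBS pH 7.4 with 1 mM MgCl2. Heating for 3 min spanned 48°C-58°C, after which aliquots were pooled, adjusted to 0.5% NP-40 at 4°C and spun at 21,000xg for 90 min. TMTpro 16plex LC-MS/MS of the supernatant, with channel sums equalised, gave values recorded as log-two fold change in thermal stability against solvent controls, from duplicates.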

pictilisib = compound: CS(=O)(=O)N1CCN(Cc2cc3nc(-c4cccc5[nH]ncc45)nc(N4CCOCC4)c3s2)CC1 [pictilisib]
Outline: as §1

crizotinib = compound: C[C@@H](Oc1cc(-c2cnn(C3CCNCC3)c2)cnc1N)c1c(Cl)ccc(F)c1Cl [crizotinib]
Outline: as §1

[1] = compound: C[C@H](C1=CC=C(C=C1)C(=O)NC2=C3C=CNC3=NC=C2)N
Outline: as §1

duvelisib = compound: C[C@H](Nc1ncnc2nc[nH]c12)c1cc2cccc(Cl)c2c(=O)n1-c1ccccc1 [duvelisib]
Outline: as §1

gandotinib = compound: Cc1cc(Nc2cc(CN3CCOCC3)c3nc(C)c(Cc4ccc(Cl)cc4F)n3n2)n[nH]1 [gandotinib]
Outline: as §1

tozasertib = compound: Cc1cc(Nc2cc(N3CCN(C)CC3)nc(Sc3ccc(NC(=O)C4CC4)cc3)n2)n[nH]1 [tozasertib]
Outline: as §1

doramapimod = compound: Cc1ccc(-n2nc(C(C)(C)C)cc2NC(=O)Nc2ccc(OCCN3CCOCC3)c3ccccc23)cc1 [doramapimod]
Outline: as §1

bafetinib = compound: Cc1ccc(NC(=O)c2ccc(CN3CC[C@H](N(C)C)C3)c(C(F)(F)F)c2)cc1Nc1nccc(-c2cncnc2)n1 [bafetinib]
Outline: as §1

[2] = compound: Cc1cccc(CC(=O)N2CCc3c2ccc(-c2cn(C)c4ncnc(N)c24)c3F)n1
Outline: as §1

nilotinib = compound: Cc1cn(-c2cc(NC(=O)c3ccc(C)c(Nc4nccc(-c5cccnc5)n4)c3)cc(C(F)(F)F)c2)cn1 [nilotinib]
Outline: as §1

[3] = compound: Cc1nc(Nc2n[nH]c3c2CN(C(=O)N[C@H](CN(C)C)c2ccccc2)C3(C)C)c2sccc2n1
Outline: as §1

dasatinib = compound: Cc1nc(Nc2ncc(C(=O)Nc3c(C)cccc3Cl)s2)cc(N2CCN(CCO)CC2)n1 [dasatinib]
Outline: as §1

[4] = compound: Cc1ncc(-c2ccnc(Nc3ccc(S(C)(=O)=O)cc3)n2)n1C(C)C
Outline: as §1

[5] = compound: Cn1cc(-c2ccc3c(c2)CCN3C(=O)Cc2cccc(C(F)(F)F)c2)c2c(N)ncnc21
Outline: as §1

quisinostat = compound: Cn1cc(CNCC2CCN(c3ncc(C(=O)NO)cn3)CC2)c2ccccc21 [quisinostat]
Outline: as §1

tipifarnib = compound: Cn1cncc1[C@@](N)(c1ccc(Cl)cc1)c1ccc2c(c1)c(-c1cccc(Cl)c1)cc(=O)n2C [tipifarnib]
Outline: as §1

[6] = compound: NC(=O)Nc1cc(-c2cccc(F)c2)sc1C(=O)N[C@H]1CCCNC1
Outline: as §1

[7] = compound: NC(=O)c1cnc(N[C@@H]2CCCC[C@@H]2N)nc1Nc1cccc(-n2nccn2)c1
Outline: as §1

[8] = compound: NC1(c2ccc(-c3nc4ccn5c(=O)[nH]nc5c4cc3-c3ccccc3)cc2)CCC1
Outline: as §1

Measured: log2 fold change

IARS (UniProt P41252)
inactive: lapatinib -0.032 | pictilisib -0.006 | crizotinib -0.045 | [1] 0.059 | duvelisib -0.001 | gandotinib -0.13 | tozasertib 0.013 | doramapimod 0.016 | bafetinib -0.015 | [2] -0.041 | nilotinib 0.007 | [3] -0.007 | dasatinib -0.042 | [4] -0.015 | [5] 0.053 | quisinostat -0.02 | tipifarnib -0.003 | [6] 0.038 | [7] 0.001 | [8] -0.029

KDM5B isoform 2 (UniProt Q9UGL1)
inactive: lapatinib -0.006 | pictilisib -0.041 | crizotinib -0.02 | [1] -0.003 | duvelisib 0 | gandotinib 0.257 | tozasertib 0.13 | doramapimod -0.033 | bafetinib -0.013 | [2] 0.29 | dasatinib 0.021 | [5] -0.049 | quisinostat -0.117 | [6] -0.085 | [7] 0.034 | [8] -0.049

IPP (UniProt Q9Y573)
inactive: lapatinib 0.04 | [1] 0.067 | duvelisib -0.016 | gandotinib -0.172 | tozasertib 0.078 | [2] 0.074 | dasatinib -0.244 | [5] 0.03 | [7] -0.097 | [8] 0.093

HOMER3 (UniProt Q9NSC5)
active: pictilisib 0.42
inactive: lapatinib 0.091 | crizotinib 0.021 | [1] 0.048 | gandotinib 0.061 | doramapimod 0.016 | bafetinib 0.234 | [2] -0.072 | quisinostat -0.147 | [6] 0.019 | [7] -0.023

GSTM2 (UniProt P28161)
inactive: lapatinib -0.024 | pictilisib -0.011 | [1] 0.121 | duvelisib -0.067 | gandotinib -0.042 | tozasertib 0.02 | bafetinib -0.011 | [2] -0.079 | nilotinib 0.124 | [3] -0.007 | dasatinib 0.027 | [4] 0.007 | [5] -0.005 | tipifarnib 0.064 | [7] -0.052 | [8] -0.019

IRS2 (UniProt Q9Y4H2)
Sequence of UniProt Q9Y4H2 (Q9Y4H2 whole entry, looked up): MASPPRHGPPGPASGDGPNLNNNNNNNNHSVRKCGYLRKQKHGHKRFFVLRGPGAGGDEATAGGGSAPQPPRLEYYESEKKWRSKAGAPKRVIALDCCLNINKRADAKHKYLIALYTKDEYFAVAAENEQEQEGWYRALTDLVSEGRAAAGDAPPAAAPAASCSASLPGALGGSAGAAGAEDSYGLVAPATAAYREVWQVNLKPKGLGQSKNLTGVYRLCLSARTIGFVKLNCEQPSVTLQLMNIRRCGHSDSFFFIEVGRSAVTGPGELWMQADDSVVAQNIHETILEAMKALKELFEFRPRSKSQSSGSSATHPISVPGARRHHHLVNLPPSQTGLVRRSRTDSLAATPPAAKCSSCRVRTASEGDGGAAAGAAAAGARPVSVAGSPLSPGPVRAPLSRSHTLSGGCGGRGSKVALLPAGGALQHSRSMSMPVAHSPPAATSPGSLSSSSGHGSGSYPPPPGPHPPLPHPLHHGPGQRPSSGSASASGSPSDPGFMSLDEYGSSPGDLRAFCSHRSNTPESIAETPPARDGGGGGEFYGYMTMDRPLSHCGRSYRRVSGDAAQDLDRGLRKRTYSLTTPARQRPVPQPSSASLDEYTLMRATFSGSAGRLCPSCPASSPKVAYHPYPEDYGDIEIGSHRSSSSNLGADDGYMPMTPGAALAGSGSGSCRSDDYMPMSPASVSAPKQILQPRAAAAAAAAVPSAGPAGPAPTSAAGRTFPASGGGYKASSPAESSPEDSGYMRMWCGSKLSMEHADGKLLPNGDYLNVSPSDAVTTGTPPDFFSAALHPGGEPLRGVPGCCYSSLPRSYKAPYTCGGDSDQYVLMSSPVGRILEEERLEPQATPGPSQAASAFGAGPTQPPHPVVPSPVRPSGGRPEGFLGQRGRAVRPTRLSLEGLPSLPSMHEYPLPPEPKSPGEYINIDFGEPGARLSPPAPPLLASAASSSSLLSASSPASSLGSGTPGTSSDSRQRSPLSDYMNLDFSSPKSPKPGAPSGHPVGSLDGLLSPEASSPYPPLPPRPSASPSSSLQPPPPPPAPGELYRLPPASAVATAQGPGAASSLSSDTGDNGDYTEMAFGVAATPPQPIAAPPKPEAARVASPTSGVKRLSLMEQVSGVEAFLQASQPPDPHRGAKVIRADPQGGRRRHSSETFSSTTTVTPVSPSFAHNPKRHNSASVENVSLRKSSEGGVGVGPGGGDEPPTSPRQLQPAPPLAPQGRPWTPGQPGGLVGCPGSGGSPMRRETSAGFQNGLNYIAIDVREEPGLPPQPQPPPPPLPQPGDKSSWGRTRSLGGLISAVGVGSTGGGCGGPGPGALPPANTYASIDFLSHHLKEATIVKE
active: [1] -0.578
inactive: lapatinib -0.128 | pictilisib 0.023 | crizotinib -0.186 | duvelisib 0 | gandotinib 0.296 | doramapimod 0.019 | bafetinib 0.031 | [2] 0.307 | nilotinib -0.05 | [3] -0.044 | dasatinib -0.018 | [4] -0.071 | [5] -0.074 | quisinostat -0.15 | tipifarnib -0.071 | [6] 0.142 | [7] 0.062 | [8] 0.112

GPLD1 (UniProt P80108)
Sequence of UniProt P80108 (P80108 whole entry, looked up): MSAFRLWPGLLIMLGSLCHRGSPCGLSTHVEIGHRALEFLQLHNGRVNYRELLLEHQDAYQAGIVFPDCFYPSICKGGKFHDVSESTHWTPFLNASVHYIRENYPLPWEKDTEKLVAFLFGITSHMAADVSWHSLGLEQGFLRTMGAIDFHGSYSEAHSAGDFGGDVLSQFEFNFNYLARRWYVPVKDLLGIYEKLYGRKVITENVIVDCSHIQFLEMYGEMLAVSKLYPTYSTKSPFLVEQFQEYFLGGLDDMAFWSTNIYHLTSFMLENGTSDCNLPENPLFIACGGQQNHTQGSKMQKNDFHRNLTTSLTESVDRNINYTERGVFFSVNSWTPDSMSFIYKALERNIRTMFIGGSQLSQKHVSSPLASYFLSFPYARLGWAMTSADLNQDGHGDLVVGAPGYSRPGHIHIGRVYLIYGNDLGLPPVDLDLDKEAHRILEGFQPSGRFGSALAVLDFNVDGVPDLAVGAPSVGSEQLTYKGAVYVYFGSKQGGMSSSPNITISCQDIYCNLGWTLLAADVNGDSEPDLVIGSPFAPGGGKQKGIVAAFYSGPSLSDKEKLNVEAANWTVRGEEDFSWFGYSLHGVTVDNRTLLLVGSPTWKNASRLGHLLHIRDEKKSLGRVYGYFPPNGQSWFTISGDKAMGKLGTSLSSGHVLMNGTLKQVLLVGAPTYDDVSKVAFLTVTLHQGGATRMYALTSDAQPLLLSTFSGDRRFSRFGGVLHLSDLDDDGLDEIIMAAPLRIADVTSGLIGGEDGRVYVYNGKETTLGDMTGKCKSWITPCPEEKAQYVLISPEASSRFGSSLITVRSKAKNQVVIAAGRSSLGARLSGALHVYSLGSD
inactive: crizotinib -0.108 | duvelisib -0.049 | doramapimod 0.081 | dasatinib -0.255 | [5] 0 | quisinostat 0.108 | [6] 0.153

JAK3 (UniProt P52333)
inactive: lapatinib -0.002 | pictilisib 0.01 | crizotinib 0.051 | [1] 0.418 | gandotinib -0.526 | doramapimod -0.081 | bafetinib 0.14 | quisinostat 0.131 | [6] 0.008 | [7] -0.056
active: [2] -0.612

HMGA1 isoform 2 (UniProt P17096)
Sequence of UniProt P17096 (P17096 whole entry, looked up): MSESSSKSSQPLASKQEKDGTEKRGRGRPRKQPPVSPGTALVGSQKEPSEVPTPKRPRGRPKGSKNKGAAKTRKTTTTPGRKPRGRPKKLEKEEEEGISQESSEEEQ
inactive: lapatinib -0.005 | crizotinib 0.125 | duvelisib -0.011 | gandotinib -0.26 | doramapimod -0.274 | [2] -0.491 | nilotinib 0.209 | [3] 0.014 | dasatinib 0.091 | [4] 0.395 | [5] -0.099 | quisinostat 0.289 | tipifarnib 0.168 | [6] -0.018 | [7] -0.064 | [8] -0.101
active: [1] 0.731

ISL2 (UniProt Q96A47)
Sequence of UniProt Q96A47 (Q96A47 whole entry, looked up): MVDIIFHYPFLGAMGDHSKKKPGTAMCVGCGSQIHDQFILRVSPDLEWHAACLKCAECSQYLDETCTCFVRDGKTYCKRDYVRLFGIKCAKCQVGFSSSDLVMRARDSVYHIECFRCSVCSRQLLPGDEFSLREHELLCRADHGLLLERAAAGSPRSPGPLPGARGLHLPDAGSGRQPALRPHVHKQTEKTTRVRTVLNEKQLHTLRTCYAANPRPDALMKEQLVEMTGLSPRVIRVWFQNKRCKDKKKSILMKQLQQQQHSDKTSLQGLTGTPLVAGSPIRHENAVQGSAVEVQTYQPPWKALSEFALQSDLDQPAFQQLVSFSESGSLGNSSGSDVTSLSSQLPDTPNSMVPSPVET
active: [1] 0.609
inactive: pictilisib 0 | crizotinib 0.001 | duvelisib 0.006 | gandotinib -0.104 | doramapimod -0.074 | bafetinib -0.055 | [2] -0.096 | dasatinib 0.015 | [5] 0.053 | quisinostat 0.055 | [6] -0.092 | [8] 0.014

HNRNPUL1 (UniProt M0R247)
inactive: pictilisib 0.038 | [1] 0.014 | gandotinib -0.014 | bafetinib 0.008 | [2] 0.034 | [8] -0.063

GYPA, A0A2R8Y7F9
inactive: pictilisib -0.033 | [1] -0.562 | gandotinib 0.202 | bafetinib -0.029 | [2] 0.17

GTPBP6 (UniProt O43824)
Sequence of UniProt O43824 (O43824 whole entry, looked up): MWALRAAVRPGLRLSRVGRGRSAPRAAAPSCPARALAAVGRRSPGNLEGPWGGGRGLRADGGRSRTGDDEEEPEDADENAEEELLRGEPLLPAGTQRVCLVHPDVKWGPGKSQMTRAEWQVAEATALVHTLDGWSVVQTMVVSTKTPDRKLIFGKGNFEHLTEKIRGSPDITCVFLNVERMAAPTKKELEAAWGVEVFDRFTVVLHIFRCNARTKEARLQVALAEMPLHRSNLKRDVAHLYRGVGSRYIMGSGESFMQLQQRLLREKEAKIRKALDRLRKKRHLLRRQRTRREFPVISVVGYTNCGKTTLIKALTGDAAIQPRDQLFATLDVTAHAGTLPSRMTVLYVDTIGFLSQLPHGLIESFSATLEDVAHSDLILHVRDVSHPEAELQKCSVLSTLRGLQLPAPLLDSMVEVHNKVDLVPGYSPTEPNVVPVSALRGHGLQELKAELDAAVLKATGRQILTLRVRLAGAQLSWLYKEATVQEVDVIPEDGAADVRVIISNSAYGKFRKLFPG
inactive: [1] 0.149 | duvelisib -0.003 | gandotinib 0.156 | tozasertib 0.023 | [2] -0.023 | dasatinib -0.025 | [5] 0.136

HDAC3 (UniProt E7ESJ6)
inactive: lapatinib -0.073 | [7] 0.058

IGF2BP2 isoform 6 (UniProt Q9Y6M1)
inactive: lapatinib 0.084 | [7] 0.079

HNRNPD (UniProt D6RF44)
inactive: crizotinib -0.086 | doramapimod 0 | nilotinib -0.03 | [3] 0.11 | [4] 0.103 | quisinostat -0.061 | tipifarnib 0.12 | [6] -0.353

GSE1 (UniProt Q14687)
Sequence of UniProt Q14687 (Q14687 whole entry, looked up): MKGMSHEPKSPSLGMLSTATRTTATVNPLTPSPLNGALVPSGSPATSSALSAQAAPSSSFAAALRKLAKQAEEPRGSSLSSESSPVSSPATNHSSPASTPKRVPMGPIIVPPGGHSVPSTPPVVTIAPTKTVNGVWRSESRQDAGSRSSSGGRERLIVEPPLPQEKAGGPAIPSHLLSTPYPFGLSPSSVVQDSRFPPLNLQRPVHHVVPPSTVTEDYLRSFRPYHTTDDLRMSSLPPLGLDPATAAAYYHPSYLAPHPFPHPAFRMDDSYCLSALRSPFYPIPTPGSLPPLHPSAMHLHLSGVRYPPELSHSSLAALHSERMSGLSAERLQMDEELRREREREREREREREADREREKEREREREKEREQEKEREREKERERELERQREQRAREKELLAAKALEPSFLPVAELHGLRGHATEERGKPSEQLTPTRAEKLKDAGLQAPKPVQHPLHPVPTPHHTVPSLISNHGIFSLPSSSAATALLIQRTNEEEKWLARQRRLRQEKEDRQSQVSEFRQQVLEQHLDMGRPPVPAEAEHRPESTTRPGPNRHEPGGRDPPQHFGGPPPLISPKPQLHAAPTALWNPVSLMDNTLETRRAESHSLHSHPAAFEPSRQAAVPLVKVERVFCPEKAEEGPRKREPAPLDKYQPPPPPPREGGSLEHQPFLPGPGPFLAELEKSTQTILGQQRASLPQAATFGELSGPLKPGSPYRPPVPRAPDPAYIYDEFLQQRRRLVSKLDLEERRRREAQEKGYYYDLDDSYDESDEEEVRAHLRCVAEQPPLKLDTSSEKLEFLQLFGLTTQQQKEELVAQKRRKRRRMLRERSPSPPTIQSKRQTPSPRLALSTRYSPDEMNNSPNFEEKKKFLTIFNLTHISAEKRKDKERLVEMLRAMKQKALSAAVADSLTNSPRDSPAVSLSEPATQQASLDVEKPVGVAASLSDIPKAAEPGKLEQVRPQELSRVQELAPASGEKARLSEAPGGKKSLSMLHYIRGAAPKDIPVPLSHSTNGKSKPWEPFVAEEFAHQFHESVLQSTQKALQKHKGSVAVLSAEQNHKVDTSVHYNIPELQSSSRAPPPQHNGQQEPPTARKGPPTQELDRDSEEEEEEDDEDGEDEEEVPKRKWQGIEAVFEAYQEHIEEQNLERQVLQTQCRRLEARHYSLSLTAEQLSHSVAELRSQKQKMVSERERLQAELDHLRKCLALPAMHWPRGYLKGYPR
inactive: lapatinib 0.006 | pictilisib -0.032 | crizotinib -0.014 | [1] -0.073 | duvelisib -0.015 | gandotinib 0.011 | tozasertib 0.008 | doramapimod -0.019 | bafetinib -0.006 | [2] 0.051 | nilotinib -0.017 | [3] 0.007 | dasatinib -0.064 | [4] 0.036 | [5] -0.005 | quisinostat -0.093 | tipifarnib -0.02 | [6] 0.059 | [7] 0.012 | [8] 0.029

ITGB1BP2 (UniProt Q9UKP3)
inactive: [1] -0.18 | duvelisib -0.005 | tozasertib -0.259 | [2] 0.548 | dasatinib -0.104 | [5] 0.249
active: gandotinib 0.86

HNRNPM (UniProt M0QZM1)
inactive: pictilisib 0.076 | crizotinib -0.07 | duvelisib -0.06 | tozasertib 0.075 | doramapimod -0.017 | bafetinib -0.243 | dasatinib -0.022 | [5] -0.163 | quisinostat 0 | [6] -0.012

KARS1 (UniProt Q15046)
Sequence of UniProt Q15046 (Q15046 whole entry, looked up): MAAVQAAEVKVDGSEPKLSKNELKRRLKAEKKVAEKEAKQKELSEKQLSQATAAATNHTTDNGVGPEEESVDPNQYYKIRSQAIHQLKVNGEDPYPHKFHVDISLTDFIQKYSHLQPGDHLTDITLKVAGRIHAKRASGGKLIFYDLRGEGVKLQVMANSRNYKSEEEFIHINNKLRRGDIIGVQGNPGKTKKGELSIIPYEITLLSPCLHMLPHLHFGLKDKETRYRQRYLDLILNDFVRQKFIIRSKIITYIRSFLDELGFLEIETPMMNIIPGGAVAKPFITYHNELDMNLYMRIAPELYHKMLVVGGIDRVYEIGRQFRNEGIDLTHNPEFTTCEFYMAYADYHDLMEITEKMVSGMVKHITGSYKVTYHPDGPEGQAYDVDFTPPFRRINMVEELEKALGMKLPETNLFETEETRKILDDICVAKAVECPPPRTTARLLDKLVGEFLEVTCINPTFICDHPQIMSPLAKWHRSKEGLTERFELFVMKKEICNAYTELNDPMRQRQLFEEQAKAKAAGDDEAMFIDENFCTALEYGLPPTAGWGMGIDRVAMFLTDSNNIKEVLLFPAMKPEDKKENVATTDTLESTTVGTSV
inactive: lapatinib -0.002 | pictilisib 0 | crizotinib 0.003 | [1] 0.036 | duvelisib 0.004 | gandotinib -0.082 | tozasertib 0.025 | doramapimod 0.007 | bafetinib -0.025 | [2] -0.026 | nilotinib -0.017 | [3] -0.01 | dasatinib -0.031 | [4] -0.029 | [5] 0.02 | quisinostat 0.034 | tipifarnib 0.02 | [6] 0.004 | [7] 0.013 | [8] 0.02

IGFBP4 (UniProt P22692)
inactive: lapatinib -0.007 | pictilisib 0.015 | crizotinib -0.042 | [1] 0 | duvelisib -0.029 | gandotinib 0.019 | doramapimod 0.014 | bafetinib -0.149 | [2] 0.095 | nilotinib 0.005 | [3] -0.01 | dasatinib 0.085 | [4] -0.053 | [5] -0.022 | quisinostat -0.049 | tipifarnib 0.119 | [6] -0.021 | [7] 0.293 | [8] -0.026

ITPRIP (UniProt Q8IWB1)
inactive: duvelisib 0.179 | dasatinib -0.017 | [5] 0.005 | [8] 0.06
